We go through 16 molecules from ChEMBL document CHEMBL3433997, “St. Jude Leishmania screening dataset” (2016).

SMILES strings stand for the structures.

The target in this assay is Solute carrier family 2, facilitated glucose transporter member 1 (Homo sapiens) (UniProt P11166). In words: ST_JUDE_LEISH: Cytotoxicity at 2uM final concentration against transgenic Leishmania Mexicana promastigotes LmGLUT1 that are glucose transport deficient and complemented with the human glucose transporter GLUT1. Activity is measured by DNA content using SYBR green in vitro. Format: functional.
Sequence of Solute carrier family 2, facilitated glucose transporter member 1 (Homo sapiens) (P11166 whole entry): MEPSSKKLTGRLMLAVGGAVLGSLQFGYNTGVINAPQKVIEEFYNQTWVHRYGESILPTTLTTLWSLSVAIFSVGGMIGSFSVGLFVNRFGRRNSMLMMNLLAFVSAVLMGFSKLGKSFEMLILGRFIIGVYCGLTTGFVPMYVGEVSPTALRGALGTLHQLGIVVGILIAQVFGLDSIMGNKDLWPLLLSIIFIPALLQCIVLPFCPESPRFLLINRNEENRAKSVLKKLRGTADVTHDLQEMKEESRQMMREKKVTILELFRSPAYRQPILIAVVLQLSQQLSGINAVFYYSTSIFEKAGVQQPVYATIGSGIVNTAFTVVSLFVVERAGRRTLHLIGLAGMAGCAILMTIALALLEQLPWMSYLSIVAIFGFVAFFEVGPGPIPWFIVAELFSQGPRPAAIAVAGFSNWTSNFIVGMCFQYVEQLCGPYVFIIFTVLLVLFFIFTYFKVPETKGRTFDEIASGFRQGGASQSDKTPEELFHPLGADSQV
Take `CCOc1ccc2c(=NN=Cc3ccccc3F)cc(C)[nH]c2c1`: the inhibition was found to be 1.77%.

Turning to `C[C@H]1CN(Cc2cccc(-c3cc(CNC(=O)c4cccc(CN5CCN(C/C=C/c6ccccc6)CC5)c4)ccc3F)c2)CCN1`, the inhibition is 11.6%. Under `CN1CCC(c2cc3c(cc2Br)CCN3C(=O)Nc2ccc(-c3ccncc3)c(Cl)c2)CC1` stands 0.33%; under `CCOC(=O)C(C#N)NC(=O)C=Cc1ccccc1` (stereo unspecified), 7.73%. Next, `CC(C)CN1CCCN(Cc2cccc(NC(=O)c3ccc(-c4ccccc4)cc3)c2)CC1`: 0.53%. Next, `CCCN(Cc1nnc(-c2ccco2)o1)C(=O)C1CCN(c2ncc(C(F)(F)F)cc2Cl)CC1`: 11.4%; `N#Cc1ccccc1C(=O)N(Cc1cncn1Cc1cccc(F)c1)CC1CC1`: 6.38%. For the molecule `C=CCc1cc(Br)ccc1OCCCON1C(N)=NC(N)=NC1(C)C`, the inhibition worked out at 19.1%. Turning to `COc1ccc(CN2CCC(CNCCc3ccccc3Cl)CC2)cc1`, the inhibition was determined as 19.2%. Next, `CC(C)(C)c1ccc(-c2nc3c(ccc4nc(N)nc(N)c43)[nH]2)cc1`: -1%; `Cc1ccc(C(=O)Nc2ccc(F)c(F)c2F)cc1S(=O)(=O)N1CCCCC1`: 4.08%. On to `Cc1nn(CC(C)C)c2sc(C(=O)N3CCN(S(=O)(=O)c4ccc(C#N)cc4)CC3)cc12`, for which the inhibition was determined as 10.3%. Next, `COc1cccc(NC(=O)Cn2c(C)c(C#N)c3ccccc32)c1`: 3.53%; `CCOc1ccc(Nc2nc(N)c3ccccc3n2)cc1`: 12.3%. Under `COCCn1c(SC(C)C(=O)Nc2cc(C(F)(F)F)ccc2Cl)nc2ccccc2c1=O` (stereo unspecified) stands 0.17%. Under `CN1CCC(C(=O)Nc2ccc(-c3ccc(-c4nc5cc(C(F)(F)F)ccc5[nH]4)s3)cc2)CC1` stands -0.08%.

One may read the inhibition as the drop in the measured response relative to a control, in per cent.
